Screens deposited in PubChem by National Center for Advancing Translational Sciences (NCATS).
GLP1R ag = agonists of human GLP-1 receptor. AID 624172. Potency, µM (series often up to 45.6 µM), usual class: activators. 380,000 compounds, 0.007% hits. HEK293 GLP-1R CRE-luciferase, luminescence, 4-6 h; cells express a hypersensitive GLP-1R form
Target sequence (P43220 whole entry, looked up): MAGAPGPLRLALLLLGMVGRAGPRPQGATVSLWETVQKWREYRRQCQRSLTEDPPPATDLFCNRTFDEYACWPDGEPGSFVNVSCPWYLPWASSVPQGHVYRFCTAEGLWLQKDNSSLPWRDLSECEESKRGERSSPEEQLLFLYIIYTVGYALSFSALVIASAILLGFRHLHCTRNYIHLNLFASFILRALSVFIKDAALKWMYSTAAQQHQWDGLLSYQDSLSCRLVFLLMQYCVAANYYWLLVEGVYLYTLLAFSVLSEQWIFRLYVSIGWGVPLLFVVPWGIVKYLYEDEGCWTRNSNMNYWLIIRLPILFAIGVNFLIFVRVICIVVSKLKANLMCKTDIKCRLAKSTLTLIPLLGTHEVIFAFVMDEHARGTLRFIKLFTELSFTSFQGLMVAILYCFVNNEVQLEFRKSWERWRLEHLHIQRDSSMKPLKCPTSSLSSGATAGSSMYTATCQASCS
D3 antag = antagonists of human D3 dopamine receptor; P35462; D3R cells, DiscoveRx beta-arrestin luminescence, antagonist mode; active compounds read low; max response, negative = inhibition, %; 360,000 compounds, 2.5% hits; AID 652054; in the data active = max response below about -50%; inconclusive = no clear call, values can overlap the other calls
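Cells plated overnight at 1500 cells/well, then exposed to library compounds with dopamine controls for 90 minutes at 37 degrees C. DiscoveRx reagent added for 30–60 minutes at room temperature; luminescence read, quantitative HTS format.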
DRD3 agonist = activates the human D3 dopamine receptor; D3R DiscoveRx beta-arrestin cells, luminescence, 90 min; 410,000 compounds, 0.58% hits; P35462; max activation, %; in the data active = max activation above about 30%
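Cells at 1500/well, incubated overnight, then treated with pinned compounds (dopamine as control) for 90 min at 37 degrees C. DiscoveRx reagent added for 30 - 60 minutes at room temperature; luminescence read.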
GLP1R inv ag = acts as inverse agonist at human GLP-1 receptor | P43220 | HEK293 GLP-1R CRE-luciferase, luminescence, 24 h; GLP-1R form is constitutively active | Potency, µM (highest dose often 38.3 µM), hits mostly inhibitors | 410,000 compounds, 1.6% hits | AID 624417; note: nearly all actives have a fitted effect of over 55% in size
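Readout was luciferase luminescence, measured 12 min after detection reagent at room temperature. Beforehand, GLP-1R reporter HEK293 cells had sat 12 h, then received compounds for 24 hr at 37 deg C.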
ClpP mod = qHTS Assay for Activators of ClpP | ATP-dependent Clp protease proteolytic subunit (Bacillus subtilis (strain 168)), P80244 | purified B. subtilis ClpP, FRET peptide cleavage, 20 min | Potency, µM (titrated, usually from 57.5 µM) | 340,000 compounds, 1.9% hits; active = well fitted falling curve with a large enough effect; inconclusive = small, poorly fitted or top-dose-only effect; inactive = no such curve, though single readings can be large or run the other way; note: the source files actives as falling curves though it sought activators and does not explain the sign; nearly all actives have a fitted effect of over 65% in size
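ClpP 10 microg/mL final, pH 8 Tris/KCl buffer with BSA, glycerol, Tween-20; compound pinned in; FRET-FV substrate; RT 20 min; Ex320/Em430; ΔFRET vs ADEP 5.8 microM, DMSO, no enzyme.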
GLP1R cytotox = cytotoxic in the GLP-1 receptor inverse agonist counter-screen; HEK293 cAMP-luciferase reporter cells, luminescence, 24 h; Potency, µM (titrated, usually from 38.3 µM), usual class: inhibitors; 410,000 compounds, 0.13% hits;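 note: loss of luciferase light is scored as toxicity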
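1536-well qHTS counterscreen of the MLSMR; 200 cells/uL, 12 h pre-incubation, 23 nL cpd, 24 h at 37 deg C 5% CO2, luciferase detection reagent, 12 min RT, luminescence. Inhibition = undesired.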
Numbers stand for hits; i = inactive; ? = inconclusive; nt = not tested or not shown. In the library only some 5.7% were active in any assay of this set; here they are far more common. Unless noted, calls come from the whole dose curve; as a rule, active = well fitted curve in the direction sought with a large enough effect; inconclusive = small, poorly fitted or top-dose-only effect, or another doubt; inactive = no such curve, though single readings can be large; an effect the other way counts as inactive or inconclusive.

SMILES	GLP1R ag	D3 antag	DRD3 agonist	GLP1R inv ag	ClpP mod	GLP1R cytotox
CCOC(=O)C1=C(C)NC2=C(C(=O)C(C(=O)OCC)C(c3ccco3)C2)C1c1ccccn1 (stereo not given)	i	?	i	i	31.6µM	i
Cc1cccc(C)c1OC(=O)CSc1nnc(-c2ccc3c(c2)OCO3)o1	nt	nt	i	i	25.1µM	i
Cn1c(=O)c2cc(NC(=O)NCCc3cccs3)ccc2n1Cc1ccccc1	i	i	i	i	i	i
Cc1ccc(S(=O)(=O)NCc2ccc(C(=O)N3CCc4ccccc4C3)cc2)cc1	i	?	i	?	28µM	i
O=S(=O)(Nc1ccccc1N1CCCCC1)c1ccc(Cl)s1	i	i	i	10µM	i	i
Cc1ccc(NC(=O)c2ccc(-n3nncc3-c3ccccc3)cc2)cc1	nt	nt	nt	nt	i	nt
CSc1ccc(CN(C)C(=O)c2cccc(S(=O)(=O)N3CCN(Cc4ccccc4)CC3)c2)cc1	i	i	i	11µM	i	i
Cc1ccc(CN2CCN(c3ccccn3)CC2)s1	i	?	59.6	i	i	i
CN1CCN(C2=Nc3cc(Cl)ccc3Nc3ccccc32)CC1	i	-81	nt	i	i	i
Cc1cccc(C)c1-n1c(C)cc(/C=N/NC(N)=S)c1C	i	-84	i	11µM	i	?
CCOC(=O)Cn1c(=O)oc2ccc(C)cc21	i	i	i	i	nt	i
COc1ccc(C(O)c2nc(-c3cccc(NC(C)=O)c3)cs2)cc1 (stereo not given)	i	i	i	i	i	i
CCOc1cccc(C(=O)Nc2ccc3oc(Cc4ccc(Cl)cc4)nc3c2)c1	i	i	i	2.2µM	i	i
CCO[C@H]1OC(C(=O)NCc2nc3ccccc3[nH]2)=C[C@@H](C2CCCCC2)[C@@H]1CCCO	i	i	i	10µM	i	i
CC(=O)c1ccc2c(c1)OCCOCCOCCOCCO2	i	i	i	i	i	i
NC[C@@H]1O[C@H](O[C@H]2[C@@H](O)[C@H](O[C@@H]3[C@@H](O)[C@H](N)C[C@H](N)[C@H]3O[C@H]3O[C@H](CN)[C@@H](O)[C@H](O)[C@H]3N)O[C@@H]2CO)[C@H](N)[C@@H](O)[C@@H]1O	nt	nt	i	nt	nt	nt
Cc1cccc(C(=O)N[C@H](C(=O)Nc2cc(S(=O)(=O)N3CCCCC3)ccc2C)C(C)C)c1	i	i	i	10µM	i	i
COC(=O)c1c(-c2ccc(S(C)(=O)=O)cc2)sc2cc(OC)ccc12	i	i	31	i	i	i
COc1ccc(CNC(=O)/C=C/c2cc3c(cc2Br)OCO3)cc1	i	i	i	i	25µM	i
CCCCn1c(=O)[nH]c(=O)c2c1nc(-c1ccc(-c3ccccc3Br)o1)n2CCOC	i	i	i	i	32µM	i
COc1ccc2[nH]c(C(=O)O)c(CCN3C(=O)c4ccc(C(=O)O)cc4C3=O)c2c1	i	i	i	i	i	i
CCCCOc1ccccc1C(=O)N(Cc1cccc(F)c1)C1CCS(=O)(=O)C1 (stereo not given)	nt	nt	i	i	i	i
COc1ccccc1NC(=O)CSC1=Nc2ccccc2N=C(c2ccc(F)cc2)C1	i	nt	i	i	i	i
COc1ccc(C(=O)NC2CC3CCCC(C2)N3Cc2ccccc2)cc1OC (stereo not given)	i	-94.0	i	i	i	i
OC(c1ccccc1)C(NCCNCc1ccccc1)c1ccccc1 (stereo not given)	i	i	i	7.9µM	nt	i
SMILES	GLP1R ag	D3 antag	DRD3 agonist	GLP1R inv ag	ClpP mod	GLP1R cytotox
Cc1oc(-c2ccccc2)nc1CSc1nc2c(c(=O)[nH]1)CCC2	i	i	i	i	i	i
COc1cccc(N2CCN(C(=O)C3CCN(S(=O)(=O)c4cccc5nonc45)CC3)CC2)c1	nt	nt	i	i	i	i
CCOC(=O)CC1(CC)Oc2ccccc2N1S(=O)(=O)c1ccc(C)cc1 (stereo not given)	nt	i	i	?	i	i
OC(COc1ccc(Cl)cc1)CN1C2=NCCCN2c2ccccc21 (stereo not given)	i	?	i	?	22µM	i
Cc1cc(/C=N/O)c(C)n1-c1ccc(Br)cc1	i	i	i	?	nt	i
CCOc1ccc(-c2cc(C(=O)NCCc3ccc(C)cc3)c3ccccc3n2)cc1	i	nt	i	i	i	i
